Screening results deposited in PubChem by National Center for Advancing Translational Sciences (NCATS).
Rows were chosen to be rich in hits. Some 7.3% of all compounds tested hit in one or more screens of this group.
p53 reactivator – restores transcriptional activity of mutant p53; H1299 p53-A138V BP100-luciferase reporter, luminescence, 24 h; Potency, µM (series often up to 92.2 µM), without a hit: at the top dose activity change, positive = activation, usual class: activators; 320,000 tested, 0.063% active; AID 504706; also: % of control where 0% means no effect; nearly all actives have a fitted effect of over 45% in size
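p53-null H1299 cells stably carrying temperature-sensitive p53-A138V and a BP100-luciferase reporter were pinned with compounds (4-point, 1:5 series) and held 24 hrs at 37 deg C. Luminescence was read 10 min after detection reagent.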
SMN2 splice enh – SMN2 splice variant enhancement; 210,000 tested, 2.8% active; AID 1458; HEK293 SMN2-luciferase splicing reporter, luminescence, 30-36 h; Potency, µM (titrated, usually from 46.1 µM), inactives show at the top dose activity change, positive = activation, usual class: activators; also: % of control where 0% means no effect; nearly all actives have a fitted effect of over 55% in size
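HEK293 cells carry an SMN2 minigene-luciferase reporter in which exon 7 inclusion puts luciferase in frame. Cells were seeded at 2000 cells/well, attached for 10-12 hours, then exposed to compounds for 30-36 hours at 37C before ONE-Glo luminescence.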
NPC1 prom act – activates the NPC1 promoter | Huh7 NPC1 promoter luciferase reporter, 24 h | Potency, µM (doses to about 9.22 µM), for inactives: at the highest dose activation, usual class: activators | 320,000 tested, 2.4% active | AID 485313; also: % of control where 0% means no effect; nearly all actives have a fitted effect of over 60% in size
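Huh7 reporter cells (NPC1 promoter driving luciferase) are dosed with compound for 24 h at 37 °C, 5% CO2; luciferase detection reagent is then added and luminescence measured after 10 min at ambient temperature.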
FLuc counter – firefly luciferase modulation, counter-screen for miR-21 project | purified FLuc, Km substrates, luminescence inhibition | Potency, µM (top dose mostly 57.5 µM), inactives show at the top dose activity change, negative = inhibition, most hits filed as inhibitors | 360,000 tested, 6.9% active | AID 588342;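 also: plate controls were vehicle for no effect and reference inhibitor for full effect; nearly all actives have a fitted effect of over 55% in size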
Target sequence (P08659 whole entry, looked up): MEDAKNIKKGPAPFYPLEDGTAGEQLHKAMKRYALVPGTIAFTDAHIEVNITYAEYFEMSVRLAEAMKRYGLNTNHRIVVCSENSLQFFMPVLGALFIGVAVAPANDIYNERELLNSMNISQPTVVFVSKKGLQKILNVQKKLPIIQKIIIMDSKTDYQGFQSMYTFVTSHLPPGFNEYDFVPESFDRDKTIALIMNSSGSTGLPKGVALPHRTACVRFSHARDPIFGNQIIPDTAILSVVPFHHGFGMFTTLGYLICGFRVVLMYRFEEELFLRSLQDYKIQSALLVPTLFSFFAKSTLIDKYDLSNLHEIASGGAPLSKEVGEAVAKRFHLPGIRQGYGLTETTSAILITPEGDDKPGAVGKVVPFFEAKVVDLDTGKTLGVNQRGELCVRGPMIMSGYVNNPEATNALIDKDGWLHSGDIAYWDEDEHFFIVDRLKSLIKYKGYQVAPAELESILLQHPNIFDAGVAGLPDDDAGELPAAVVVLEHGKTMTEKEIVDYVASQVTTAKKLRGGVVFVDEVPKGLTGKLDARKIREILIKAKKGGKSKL
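Biochemical qHTS of compounds, final roughly 60 µM downward over six points, against 10 nM purified firefly luciferase using Km concentrations of substrates (10 uM D-luciferin, 10 uM ATP) in Tris acetate pH 7.5 buffer; luminescence output.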
Rab9 prom act – activators of Rab9 promoter | Huh7 Rab9 promoter-luciferase reporter, luminescence, 24 h | Potency, µM (doses to about 9.22 µM), without a hit: top-dose activation, negative = inhibition, most hits filed as activators | 320,000 tested, 2.8% active | AID 485297; also: % of control where 0% means no effect; nearly all actives have a fitted effect of over 60% in size
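Huh7 cells stably carrying Rab9 promoter–luciferase reporter, plated 1500 cells/well, compound added after 2 h and incubated 24 h at 37 °C; luciferase luminescence then read after 10 min with detection reagent.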
ELG1 genotox – inducers of genotoxicity in HEK293T ELG1-luciferase cells; HEK293T ELG1-luciferase reporter, luminescence, 16 h; Potency, µM (titrated, usually from 46 µM), for inactives: at the highest dose activity change, positive = activation, hits mostly activators; 330,000 tested, 1.3% active; AID 504466; also: % of control where 0% means no effect; nearly all actives have a fitted effect of over 60% in size
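After overnight (16 hr) compound treatment at 37 °C, ELG1-luciferase HEK293T cells were lysed with ONE-Glo; luminescence quantified 30 min later at room temperature.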
The depositor's hits bear a star; ? = inconclusive; nt = no result given; [ ] = dose if it differs, or a comment. Calls follow the shape of the dose curve; as a rule, active = well fitted curve in the direction sought with a large enough effect; inconclusive = small, poorly fitted or top-dose-only effect, or another doubt; inactive = no such curve, though single readings can be large; an effect the other way counts as inactive or inconclusive. Potency is read from the fitted curve at half-maximal effect.

SMILES | p53 reactivator | SMN2 splice enh | NPC1 prom act | FLuc counter | Rab9 prom act | ELG1 genotox
COc1cc(/C=C/c2nc3ccccc3c(=O)[nH]2)ccc1OC(F)F | 19% | nt | 5µM* | ? | ? | 27%
Cc1cc(N/N=C/c2ccccc2O)nc(N2CCOCC2)n1 | -4% | nt | 4% | 12µM* | 0% | 0%
CCN(CC)c1ccc2cc(-c3nnc(-c4ccncc4)o3)c(=O)oc2c1 | ? | 11µM* | ? | ? | ? | ?
CCn1cc(S(=O)(=O)c2ccccc2)c(=O)c2cc(F)c(N3CCCCCC3)cc21 | nt | nt | nt | -8% | nt | nt
O=C1C=C(Nc2nc(C(=O)O)cc(=O)[nH]2)c2ccccc2C1=O | nt | -4%[9.22 µM] | nt | nt | nt | nt
O=C(Nc1nc2c(F)c(F)c(F)cc2s1)c1ccco1 | ? | nt | 2.2µM* | 6µM* | 2.5µM* | ?
COc1ccccc1Cn1c(/C=C/c2ccccc2)nc2ccccc21 | ? | ? | 18% | 3µM* | ? | 16%
CC(C)C(=O)NC(=S)Nc1ccccn1 | 14% | nt | 0% | -9% | 17% | -1%
COc1cccc(N2CC(NC(=O)c3cccs3)CC2=O)c1 (centres undefined) | nt | nt | nt | -6% | nt | nt
COCCNC(=S)Nc1ccc(Cl)c(Cl)c1 | -2% | ? | 2% | -2% | -1% | -2%
CCOc1ccc(CCNC(=O)c2ccc3[nH]c(C)c(C)c3c2)cc1 | nt | nt | nt | -19% | nt | nt
COc1ccccc1Cn1c(C(C)C)nc2ccccc21 | -5% | nt | -3% | 2% | -8% | -11%
O=C(/C=C/c1ccc(Cl)cc1)Nc1nc(-c2cccs2)ns1 | nt | nt | nt | -11% | nt | nt
Cc1cccc(NC(=O)c2ccc3c(c2)OCCO3)n1 | 17% | nt | 1.4µM* | 9.5µM* | 1.3µM* | ?
Cc1cc(Nc2ccccc2)n(-c2ccc(C(=O)O)cc2)n1 | -3% | -1% | -4% | -14% | -2% | 2%
Cc1cc(Nc2ccccc2)n(-c2cccc(Cl)c2)n1 | 9% | ? | -1% | 10% | -2% | -2%
Cn1cnnc1SCC(=O)NCCc1ccccc1 | 3% | -5% | 1% | 0% | 0% | -3%
Cc1cnc(NC(=O)C2COc3ccccc3O2)s1 (centres undefined) | -15% | 10µM* | 0.1µM* | 0.67µM* | 0.32µM* | ?
Cn1c(=NC(=O)COc2ccccc2)sc2cccc(F)c21 | 11% | nt | 3.5µM* | ? | 1.8µM* | ?
COc1ccc(-c2cc3c(=O)n(CC(=O)NCCCN4CCN(Cc5ccccc5)CC4)ncn3n2)cc1 | ? | nt | ? | 1.5µM* | ? | ?
Cc1nc(C)c(-c2csc(Nc3cccc(O)c3)n2)s1 | 12% | nt | ? | 11µM* | ? | ?
O=C(CSc1nnc(NC(=O)c2c(F)cccc2F)s1)NCC1CCCO1 (centres undefined) | 3% | nt | 2% | -3% | 1% | 6%
CCC(=O)N1CCc2cc(Br)cc(S(=O)(=O)N3CCCC(C(=O)NCc4ccccc4)C3)c21 (centres undefined) | nt | -18% | nt | -2% | nt | nt
CCc1nnc(NS(=O)(=O)c2ccc(N/C=C\C(=O)c3cccc(OC)c3)cc2)s1 | 1% | 3% | 1% | 17µM* | -7% | 10%
COC(=O)c1ccc(-n2nnc(-c3nc(-c4ccccc4Cl)no3)c2C)cc1 | nt | nt | nt | 4% | nt | nt
CCOC(=O)c1c(NC(=O)c2cc(-c3cccc(Cl)c3)on2)sc(C(C)=O)c1C | nt | -2% | nt | -6% | nt | nt
CC(NC(=O)COc1ccc(/C=N/NC(=O)CO)cc1)c1ccccc1 (centres undefined) | nt | nt | 0% | 4% | 0% | 2%
